Test results reported in PubChem BioAssay (NCI).
About 83,000 compounds went through this panel and 20% of them were active in at least one assay; those are over-represented in the sample as a whole.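 Negative percent growth values reflect cell death: -40 means 40% of the cells present at the start died, and -100 means all died.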 The source made the active and inactive calls. Rule for the calls: active = growth percent below 10; inactive = the rest.

The compounds below were run on SNB-19 CNS (assay: NCI-60 one-dose screen, 48 h (100 = growth as untreated, 0 = no growth, -100 = all killed)). Conditions: 10 µM unless noted.

Structure (SMILES) | growth
Cc1cc(N(CCCNc2ccnc3cc(Cl)ccc23)Cc2ccccn2)nc(N2CCOCC2)n1 | 93.9% (inactive)
C=C(CNCCc1ccc(O)cc1)[C@@H]1CC[C@]2(COC3CCCCO3)CC[C@]3(C)[C@H](CC[C@@H]4[C@@]5(C)CCC(N)C(C)(C)[C@@H]5CC[C@]43C)[C@@H]12 (stereo not given in full) | -85.8% (active)
Clc1ccc2c(NCCCN3CCN(c4nc(-n5ccnc5)nc5ccccc45)CC3)ccnc2c1 | 99.5% (inactive)
Cn1c(NCCc2ccc(O)c(O)c2)nc2c1c(=O)n(Cc1ccc(Cl)cc1)c(=O)n2C | 93% (inactive)
CCN(CC)N=Nc1nn(C(=O)Nc2ccc(Cc3ccccc3)cc2)c2ccc(Cl)cc12 | 67.2% (inactive)
COC(=O)c1ccc2oc(NC(=O)c3ccc(N4CCOCC4)c([N+](=O)[O-])c3)nc2c1 | 92.4% (inactive)

The compounds below were run on U251 CNS in the same assay as above. Conditions: 10 µM unless noted.

Structure (SMILES) | growth
OCCCCc1nccc2c1[nH]c1ccccc12 | 108% (inactive)
CCCn1nc(-c2ccccc2)c2c(-c3ccccc3)onc2c1=O | 72.9% (inactive)
Cc1cc(N(CCCNc2ccnc3cc(Cl)ccc23)Cc2ccccn2)nc(N2CCCC2)n1 | 74.8% (inactive)
C=C(C)[C@@H]1CC[C@]2(CN)CC[C@]3(C)[C@H](CC[C@@H]4[C@@]5(C)CCC(N)[C@@](C)(CO)[C@@H]5CC[C@]43C)[C@@H]12 (stereo not given in full) | -93.8% (active)
COc1ccc(-n2ncn(CCCCCCn3cnn(-c4ccc(OC)cc4)c3=O)c2=O)cc1 | 94.3% (inactive)
O=C(NC1CCOCC1)c1ccc2c(c1)CN(c1ncc(Cc3cccc(-n4cccn4)c3)s1)CC2 | 72.6% (inactive)
C=C(CNCCc1ccc(O)cc1)[C@@H]1CC[C@]2(COC3CCCCO3)CC[C@]3(C)[C@H](CC[C@@H]4[C@@]5(C)CCC(NCCO)C(C)(C)[C@@H]5CC[C@]43C)[C@@H]12 (stereo not given in full) | -95% (active)
Cc1c(C(=O)O[C@H]2[C@@H]3[C@H](C)CC[C@H]3[C@]3(C)O[C@@]2(C2CCCCC2)C[C@H]3OC(=O)CO)ccc2ccccc12 | 4.41% (active)
COc1ccc(Oc2nc(Nc3ccc(N4CCCCC4)nc3)ncc2NC(=O)c2cc(OC)cc(OC)c2)cc1 | 35.1% (inactive)
O=C(Oc1ccc[nH]c1=O)c1cc([N+](=O)[O-])cc([N+](=O)[O-])c1 | 109% (inactive)
Cc1cc(N2CCCCC2)nc(N(CCNc2ccnc3cc(Cl)ccc23)Cc2ccccn2)n1 | 41.8% (inactive)
CCCCOc1ccc(NC(=O)n2nc(N=NN(C)C)c3ccc(Cl)cc32)cc1 | 118% (inactive)
O=C1NN(C(=O)c2ccc(O)cc2)C(c2ccccc2)=N/C1=C\c1cn(-c2ccccc2)nc1-c1ccccc1 | 96.2% (inactive)
COC(=O)/C(=C\c1ccc(OC)cc1)C(=O)N1c2ccccc2Sc2ccccc21 | 50.3% (inactive)
COc1ccc(Oc2nc(Nc3ccc(N4CCOCC4)nc3)ncc2NC(=O)c2cc(OC)cc(OC)c2)cc1 | 84.2% (inactive)
NC(=O)c1c(NC(=O)c2ccc(C(F)(F)F)cc2Cl)sc2c1CCC(=O)C2 | -5.53% (active)
O=C(NCCOCCOCCOCCNC(=O)c1cc2c(o1)C(=O)c1ccccc1C2=O)NC12CC3CC(CC(C3)C1)C2 | -22% (active)
COC(=O)c1ccc(CSc2nnc(-c3ccncc3)o2)cc1 | 104% (inactive)
CCCc1nc2ccccn2c1Nc1ccc(C(=O)NO)cc1 | 95.9% (inactive)
Fc1ccc(Nc2ccc3cc(OCCCN4CCOCC4)ccc3n2)cc1F | 41.7% (inactive)

Structure (SMILES) | growth
C=C1c2c(C)nn(-c3ccc(S(N)(=O)=O)cc3)c2N(C)C23CC1C1(C)c4c(C)nn(-c5ccc(S(N)(=O)=O)cc5)c4N(C)C(C)(CC12)C3 (stereo not given) | 24.7% (inactive)
C=C1c2c(C)nn(-c3ccc(NC(C)=O)cc3)c2N(C)C23CC1C1(C)c4c(C)nn(-c5ccc(NC(C)=O)cc5)c4N(C)C(C)(CC12)C3 (stereo not given) | 33.3% (inactive)
C[C@@H]1CC[C@@H]2[C@@H]1[C@H](OC(=O)c1ccc3ccccc3c1)[C@]1(C3CCCCC3)C[C@@H](OC(=O)CO)[C@@]2(C)O1 | 48.9% (inactive)
CC(C)(C)c1ccc(C(=O)Nc2sc3c(c2C(N)=O)CCC(=O)C3)cc1 | -43.8% (active)
N=c1ccn2c(n1)OC1C(O)C(CO)OC12 (stereo not given) | 37.7% (inactive)
NC(=Nc1ccc(N)cc1)C(N)=Nc1ccc(N)cc1 | 101% (inactive)
COc1ccc(/C=C(\C#N)n2nnc3cc(F)c(F)cc32)c(OC)c1OC | 73.9% (inactive)
C=C1c2c(C)nn(-c3ccc(O)cc3)c2N(C)C23C[C@@H]1C1(C)c4c(C)nn(-c5ccc(O)cc5)c4N(C)C(C)(C[C@H]12)C3 (stereo not given in full) | 33% (inactive)
CSc1ccc(Cl)c(C(=O)Nc2sccc2C(N)=O)c1 | 94.3% (inactive)
C=C1c2c(C)nn(-c3ccc(N)cc3)c2N(C)C23CC1C1(C)c4c(C)nn(-c5ccc(N)cc5)c4N(C)C(C)(CC12)C3 (stereo not given) | 79.1% (inactive)
CC(=O)Nc1ccc2c(c1)Cc1c(F)cccc1-2 | 107% (inactive)
C=C(C)[C@@H]1CC[C@]2(CNCCO)CC[C@]3(C)[C@H](CC[C@@H]4[C@@]5(C)CCC(N)[C@@](C)(CO)[C@@H]5CC[C@]43C)[C@@H]12 (stereo not given in full) | -86.1% (active)
Cc1cnc(Nc2ccc(OCCN3CCCC3)cc2)nc1NCc1ccco1 | 65.8% (inactive)
Cc1cc(N(CCCNc2ccnc3cc(Cl)ccc23)Cc2ccccn2)nc(N2CCOCC2)n1 | 94.8% (inactive)
C=C(CNCCc1ccc(O)cc1)[C@@H]1CC[C@]2(COC3CCCCO3)CC[C@]3(C)[C@H](CC[C@@H]4[C@@]5(C)CCC(N)C(C)(C)[C@@H]5CC[C@]43C)[C@@H]12 (stereo not given in full) | -91.7% (active)
Clc1ccc2c(NCCCN3CCN(c4nc(-n5ccnc5)nc5ccccc45)CC3)ccnc2c1 | 97.2% (inactive)
Cn1c(NCCc2ccc(O)c(O)c2)nc2c1c(=O)n(Cc1ccc(Cl)cc1)c(=O)n2C | 104% (inactive)
CCN(CC)N=Nc1nn(C(=O)Nc2ccc(Cc3ccccc3)cc2)c2ccc(Cl)cc12 | 93.4% (inactive)
COC(=O)c1ccc2oc(NC(=O)c3ccc(N4CCOCC4)c([N+](=O)[O-])c3)nc2c1 | 92.2% (inactive)
